High-throughput results as filed in PubChem.
Pf apPOL block – Pf-apPOL DNA polymerase inhibition; Recombinant Pf-apPOL, molecular beacon fluorescence, 1.5 h; inhibition, % at 10 µM; 0.25% of 210,000 active
mHTT-CaM PPI inh – mHTT-calmodulin interaction abrogation. AID 1671202. inhibition, % at 15 µM. AlphaScreen His-mHTT/GST-CaM binding, luminescence. P42858. 3.6% of 190,000 active;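 also: 0% = both proteins with DMSO and 100% = one protein alone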
An asterisk follows results filed as active; i = inactive; · = no result given; ! = not confirmed by another sample. In the library only some 3.5% were active in any assay of this set; here they are far more common. Rule as the data show it: active = inhibition above about 50%; inactive = the rest.

SMILES	Pf apPOL block	mHTT-CaM PPI inh
C=CCSc1nnc2c(n1)OC(c1ccc(OCC)cc1)N(C(C)=O)c1ccccc1-2 (configuration not stated)	-9	55*
CC(NC(=O)c1cn2c(n1)CSCC2)c1ccc(F)cc1 (configuration not stated)	-6	93*
Cc1cc(=O)[nH]c(-c2ccc(F)cc2)n1	-3	-5
Cc1ccc(C2CC(c3ccc(F)c(Br)c3)n3nnnc3N2)cc1 (configuration not stated)	-6	61*
O=C(NCCOc1ccc(F)cc1)C1CCN(Cc2nc3ccccc3[nH]2)CC1	-7	-1
CCN(CC)CCNc1ncnc2c1CCC2	1	-1
COc1cc(/C=C(\C#N)c2nc3ccccc3[nH]2)cc(OC)c1O	-1	43
O=C1CC(c2cccs2)CC(O)=C1C=NCCN1CCNCC1 (configuration not stated)	10	0
CN1C(=O)Cc2cc(C(=O)NCc3ccc4c(c3)OCO4)ccc21	8	6
Cc1c(Cl)cccc1N=Cc1nc(-c2ccc([N+](=O)[O-])cc2)oc1O	-2	0
COc1ccc(C(O)=C2C(=O)C(=O)N(CCN(C)C)C2c2cccc(OC)c2OC)cc1C (configuration not stated)	-4	-6
COc1cc(/C=C(\C#N)c2nc3ccccc3[nH]2)cc(OC)c1OC	-3	8
CC(C)(C)c1csc(CN2CCN(CC(=O)NC3CCCCC3)CC2)n1	-1	100*
O=C(Nc1ccc(Cl)cc1)c1ccc(CN2CCOCC2)cc1	8	-1
CCOc1ccc(NC(=O)CN2CCc3ccccc3C2C(=O)N2CCC(C)CC2)cc1 (configuration not stated)	-3	13
NCCc1c(-c2cccs2)[nH]c2ccccc12	-6	88*
NC(Cc1cccc2ccccc12)=NOC(=O)c1ccc(Cl)cc1	2	·
COCCn1cc2c3c(cccc31)CN(C(=O)Cc1ccccc1C)CC2	-2	63*
Cn1cccc1/C=N/NC(=O)c1cccs1	·	i
COc1ccc2[nH]cc(CCN3CC(C(=O)Nc4cc(F)cc(F)c4)CC3=O)c2c1 (configuration not stated)	-5	31
O=C(NC(Nc1ccc(Cl)c(Cl)c1)C(=O)c1ccccc1)c1cccs1 (configuration not stated)	-7	90*
CC(C)N1C(=O)C(C)(C(=O)N2CCN(c3ccccc3F)CC2)Oc2cccnc21 (configuration not stated)	-9	14
Cn1c(C(=O)N2CCOCC2)cc2c1CCN(Cc1ccccc1)C2	-1	1
Cc1nc(-c2ccncc2)nc2c1CCC(=O)N2Cc1ccncc1	14	6
CC(=O)Nc1ccc(SC[C@H](c2ccccc2)N2CCN(CCc3ccccc3)CCC2=O)cc1	-6	98*
SMILES	Pf apPOL block	mHTT-CaM PPI inh
Cc1cc(C)n(-c2ccc(Nc3ccc(NC(=O)Nc4ccccc4)cc3)nn2)n1	-11	6
O=C(NCc1n[nH]c(=O)c2ccccc12)c1cccc2ccccc12	-2	-8
CC1NC2(C(=O)N(C/C=C/c3ccccc3)c3ccccc32)C2C(=O)N(Cc3ccccc3)C(=O)C12 (configuration not stated)	-12	52*
CCOc1ccc(-c2n[nH]c(C)c2-c2ccc(F)cc2)c(O)c1	1	24
COc1ccc(C(=O)COC(=O)c2cc3ccccc3oc2=O)cc1	-2	0
O=c1cc(O)n(-c2ccccc2)[nH]1	53*	20
CC(C(=O)NCc1ccc(F)cc1)C1CCN(S(=O)(=O)c2cccs2)CC1 (configuration not stated)	-3	-16
COc1cc2c(cc1OC)C(COc1cc(C)cc(C)c1)N(C(=O)C(C)C)CC2 (configuration not stated)	-7	46
Cn1cccc1C(=O)NN=C(N)CSc1ccc(Cl)cc1	-9	·
CC1CN(CC(O)COc2ccc(C34CC5CC(CC(C5)C3)C4)cc2)CC(C)O1 (configuration not stated)	0	18
Oc1c(C(Nc2ccccn2)c2ccccc2Br)ccc2cccnc12 (configuration not stated)	-1	99*
Cc1nc(C(=O)Nc2ccc(Oc3ccccc3)cc2)c(C)n1C1CCN(C)CC1	-6	82*
O=C(c1ccc(F)cc1)N1CCCC2(CC(c3cccnc3)=CO2)C1 (configuration not stated)	0	28
COc1ccc(CCS(=O)(=O)NCC(O)c2cccs2)cc1 (configuration not stated)	-2	-10
Cc1cccc(-c2cc3n(n2)CCCN(C(=O)COc2ccc(Cl)cc2)C3)c1	3	83*
Cc1ccc(N2CCC(NC(=O)CC(C)C)C2=O)cc1 (configuration not stated)	-2	-8
OC(C#Cc1ccccc1)c1ccco1 (configuration not stated)	70*	100*
Cc1c(Cl)c([N+](=O)[O-])nn1CCCC(=O)N1CCN(c2ccccc2)CC1	4	0
COCOCCn1cc(CN2CCS(=O)(=O)N(Cc3ccc(-c4ccc(Cl)cc4)cc3)C(CC(C)C)C2=O)nn1 (configuration not stated)	-23	54*
O=C(NC(Nc1ccc(Cl)cc1)C(=O)c1ccccc1)c1cccs1 (configuration not stated)	-3	81*
CC(=O)Nc1nonc1-c1nc2ccccc2n1CCCC#N	3	0
Cc1ccc(CNC(=O)c2cc(-c3ccc(Br)s3)nc3ccccc23)o1	-6	96*
Cc1ccc(Cl)cc1NC(=O)CC(NCCCOC(C)C)C(=O)O (configuration not stated)	-7	-10
O=CNC1CCCc2c1[nH]c1ccc(Cl)cc21 (configuration not stated)	2	5
CCS(=O)(=O)N1CCc2c(c(-c3nc(-c4ccc(F)cc4)no3)nn2C)C1	-3	-8
SMILES	Pf apPOL block	mHTT-CaM PPI inh
CC(Sc1ccc(Cl)cc1)C(=O)Nc1ccc(F)cc1F (configuration not stated)	-3	-37
COc1cccc2cc(C(N)=O)c(=Nc3ccc(O)cc3)oc12	-4	99*
COc1ccc(S(=O)(=O)n2c([N+](=O)[O-])cnc2C)cc1OC	-4	2
COc1ccc(C2CC(=O)C3=C(C2)Nc2ccccc2NC3c2ccccc2Br)cc1 (configuration not stated)	-7	12
Cc1nc(CN2CCN(Cc3csc(C)n3)CC2)cs1	·	-1
CC(C)C[C@H]1COc2cccc(N3CCN(Cc4ccccc4F)CC3)c2S(=O)(=O)N1	-3	80*
COc1ccc(C(=O)Nc2ccc3oc(-c4ccccc4)nc3c2)cc1	-8	3
COc1ccccc1C1CC(c2ccc(C)c(C)c2)=NN1C(=O)CN(C)C(C)=O (configuration not stated)	-5	66*
O=C(NCc1cccnc1)C1CCN(Cc2cc3ccccc3n2Cc2ccccc2)CC1	3	68*
Cc1cc(Nc2ccc(O)cc2)c2cc(Cl)ccc2n1	-7	17
